According to the supplement of paper PMC11732987, “Enantioselective OTUD7B fragment discovery through chemoproteomics screening and high-throughput optimisation” (Communications Chemistry, 2025):
A number with no mark means an inactive call.

What was measured:
Assay in all cases: log2 ratio of Biotin-Ahx-Ub-VS probe labelling (fragment/DMSO); higher = less target engagement (more negative = stronger competition), active = hit call of the paper (q ≤ 0.05, log2 ratio ≤ -1)
Settings in all cases: compound concentration: 200 uM; treatment time: 3 h
[1] = molecular target: T1, ALG13 (UniProt Q9NP73)
T1 sequence (whole entry): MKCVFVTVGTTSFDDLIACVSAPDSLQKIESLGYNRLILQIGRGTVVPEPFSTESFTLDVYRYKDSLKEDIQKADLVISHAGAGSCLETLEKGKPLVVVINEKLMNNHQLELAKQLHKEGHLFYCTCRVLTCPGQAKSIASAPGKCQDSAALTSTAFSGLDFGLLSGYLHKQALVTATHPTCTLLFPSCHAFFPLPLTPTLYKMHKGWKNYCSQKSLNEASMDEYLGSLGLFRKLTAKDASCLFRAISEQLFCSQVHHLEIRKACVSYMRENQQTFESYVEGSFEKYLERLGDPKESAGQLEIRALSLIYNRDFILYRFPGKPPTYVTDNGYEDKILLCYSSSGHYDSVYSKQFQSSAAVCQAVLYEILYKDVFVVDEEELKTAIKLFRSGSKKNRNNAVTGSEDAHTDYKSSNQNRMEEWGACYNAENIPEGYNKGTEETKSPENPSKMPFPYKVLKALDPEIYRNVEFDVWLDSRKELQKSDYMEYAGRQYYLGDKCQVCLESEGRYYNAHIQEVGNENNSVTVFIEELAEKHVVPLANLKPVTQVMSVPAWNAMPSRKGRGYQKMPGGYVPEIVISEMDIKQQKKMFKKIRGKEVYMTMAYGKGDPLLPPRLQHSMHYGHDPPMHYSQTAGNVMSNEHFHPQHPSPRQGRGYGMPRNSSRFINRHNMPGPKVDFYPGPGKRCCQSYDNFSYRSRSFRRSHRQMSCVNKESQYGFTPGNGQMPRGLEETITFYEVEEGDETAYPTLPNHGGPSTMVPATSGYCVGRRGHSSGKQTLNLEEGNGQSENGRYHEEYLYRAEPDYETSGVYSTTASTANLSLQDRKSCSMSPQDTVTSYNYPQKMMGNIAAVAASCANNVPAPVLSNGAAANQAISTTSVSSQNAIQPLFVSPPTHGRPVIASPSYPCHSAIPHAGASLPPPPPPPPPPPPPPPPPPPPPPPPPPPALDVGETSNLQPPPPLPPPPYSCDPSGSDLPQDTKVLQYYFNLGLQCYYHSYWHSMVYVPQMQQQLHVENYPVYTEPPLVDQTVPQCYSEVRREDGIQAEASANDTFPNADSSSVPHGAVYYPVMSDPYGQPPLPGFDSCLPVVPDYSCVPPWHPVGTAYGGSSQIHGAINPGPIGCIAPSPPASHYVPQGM
Outline: (§1)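 Fragment (200 µM) or vehicle was incubated for 3 h with triplicate HEK293T lysate samples of 495 µg, which were then treated with Biotin-Ahx-Ub-VS at 0.5 µM final for 1 h. Labelled DUBs were enriched on NeutrAvidin, digested with LysC and trypsin, and analysed by diaPASEF LC-MS/MS. Values are average log2 fragment/vehicle ratios from an unpaired t-test on global-median-normalised Spectronaut label-free quantities, using proteins with ≥2 unique peptides.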

[2] = molecular target: ATXN3 (UniProt P54252)
Outline: as §1

[3] = molecular target: T2, BAP1 (UniProt Q92560)
T2 sequence (whole entry): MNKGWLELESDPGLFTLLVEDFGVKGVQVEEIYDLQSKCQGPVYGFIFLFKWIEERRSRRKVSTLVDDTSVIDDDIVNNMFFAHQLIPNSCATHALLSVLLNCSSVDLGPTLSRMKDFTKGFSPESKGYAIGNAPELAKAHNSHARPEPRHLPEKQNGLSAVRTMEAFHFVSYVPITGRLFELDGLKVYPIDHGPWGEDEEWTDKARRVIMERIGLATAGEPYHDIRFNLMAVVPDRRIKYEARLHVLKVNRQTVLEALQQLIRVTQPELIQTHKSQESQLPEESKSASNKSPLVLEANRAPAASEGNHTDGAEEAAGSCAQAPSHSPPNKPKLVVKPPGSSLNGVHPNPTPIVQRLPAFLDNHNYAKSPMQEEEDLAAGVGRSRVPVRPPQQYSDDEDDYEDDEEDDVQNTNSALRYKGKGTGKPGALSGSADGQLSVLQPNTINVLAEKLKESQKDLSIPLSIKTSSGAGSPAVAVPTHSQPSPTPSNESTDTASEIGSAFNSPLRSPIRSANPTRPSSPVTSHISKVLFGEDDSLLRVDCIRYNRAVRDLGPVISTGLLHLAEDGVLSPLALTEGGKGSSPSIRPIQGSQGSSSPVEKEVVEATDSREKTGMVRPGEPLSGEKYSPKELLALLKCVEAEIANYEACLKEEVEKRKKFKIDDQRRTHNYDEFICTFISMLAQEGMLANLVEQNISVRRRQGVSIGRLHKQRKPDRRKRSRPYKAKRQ
Outline: as §1

[4] = molecular target: EIF3F (UniProt O00303)
Outline: as §1

[5] = molecular target: EIF3H (UniProt O15372)
Outline: as §1

[6] = molecular target: T3, FAM105A (UniProt Q9NUU6)
T3 sequence (whole entry): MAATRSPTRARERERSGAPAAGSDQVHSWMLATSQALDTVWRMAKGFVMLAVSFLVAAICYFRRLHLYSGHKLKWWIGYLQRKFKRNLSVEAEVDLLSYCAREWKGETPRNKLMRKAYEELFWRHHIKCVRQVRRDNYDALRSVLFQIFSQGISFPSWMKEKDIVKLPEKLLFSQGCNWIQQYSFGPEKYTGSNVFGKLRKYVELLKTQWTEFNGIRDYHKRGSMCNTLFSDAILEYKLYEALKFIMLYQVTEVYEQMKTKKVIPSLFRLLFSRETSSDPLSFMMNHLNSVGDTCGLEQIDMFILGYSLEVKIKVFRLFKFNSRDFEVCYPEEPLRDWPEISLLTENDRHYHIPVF
Outline: as §1

[7] = molecular target: OTUB1 (UniProt Q96FW1)
Outline: as §1

[8] = molecular target: T4, OTUD4 (UniProt Q01804)
T4 sequence (whole entry): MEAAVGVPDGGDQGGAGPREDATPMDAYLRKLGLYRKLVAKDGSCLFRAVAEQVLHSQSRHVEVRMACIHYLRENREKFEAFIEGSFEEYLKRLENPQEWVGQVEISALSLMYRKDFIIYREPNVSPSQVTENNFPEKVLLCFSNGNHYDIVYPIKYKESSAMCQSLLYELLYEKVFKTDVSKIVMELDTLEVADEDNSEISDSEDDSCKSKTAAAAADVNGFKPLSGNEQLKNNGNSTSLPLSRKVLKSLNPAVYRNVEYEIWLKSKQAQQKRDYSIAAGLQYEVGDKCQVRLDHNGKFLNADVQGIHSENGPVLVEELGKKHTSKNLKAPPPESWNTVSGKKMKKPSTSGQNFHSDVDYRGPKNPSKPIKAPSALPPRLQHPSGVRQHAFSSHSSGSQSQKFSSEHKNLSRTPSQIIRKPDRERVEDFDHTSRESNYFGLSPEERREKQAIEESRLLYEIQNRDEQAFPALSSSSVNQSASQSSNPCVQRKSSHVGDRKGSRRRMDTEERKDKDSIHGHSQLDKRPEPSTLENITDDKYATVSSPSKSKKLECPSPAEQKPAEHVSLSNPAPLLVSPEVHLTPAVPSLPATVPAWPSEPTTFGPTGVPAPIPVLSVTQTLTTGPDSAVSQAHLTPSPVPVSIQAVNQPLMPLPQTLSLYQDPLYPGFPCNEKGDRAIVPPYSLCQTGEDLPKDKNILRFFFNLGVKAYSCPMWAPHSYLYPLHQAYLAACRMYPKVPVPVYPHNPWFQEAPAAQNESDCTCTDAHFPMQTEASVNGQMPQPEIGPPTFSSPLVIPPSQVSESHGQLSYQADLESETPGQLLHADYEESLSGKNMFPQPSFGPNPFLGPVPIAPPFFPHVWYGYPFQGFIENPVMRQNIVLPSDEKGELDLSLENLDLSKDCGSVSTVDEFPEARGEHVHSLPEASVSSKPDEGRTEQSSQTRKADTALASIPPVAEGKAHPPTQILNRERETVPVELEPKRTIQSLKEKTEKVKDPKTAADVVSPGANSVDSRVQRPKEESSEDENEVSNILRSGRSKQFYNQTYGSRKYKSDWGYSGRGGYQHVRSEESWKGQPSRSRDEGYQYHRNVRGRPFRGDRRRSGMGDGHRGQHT
Outline: as §1

[9] = molecular target: T5, OTUD5 (UniProt Q96G74)
T5 sequence (whole entry): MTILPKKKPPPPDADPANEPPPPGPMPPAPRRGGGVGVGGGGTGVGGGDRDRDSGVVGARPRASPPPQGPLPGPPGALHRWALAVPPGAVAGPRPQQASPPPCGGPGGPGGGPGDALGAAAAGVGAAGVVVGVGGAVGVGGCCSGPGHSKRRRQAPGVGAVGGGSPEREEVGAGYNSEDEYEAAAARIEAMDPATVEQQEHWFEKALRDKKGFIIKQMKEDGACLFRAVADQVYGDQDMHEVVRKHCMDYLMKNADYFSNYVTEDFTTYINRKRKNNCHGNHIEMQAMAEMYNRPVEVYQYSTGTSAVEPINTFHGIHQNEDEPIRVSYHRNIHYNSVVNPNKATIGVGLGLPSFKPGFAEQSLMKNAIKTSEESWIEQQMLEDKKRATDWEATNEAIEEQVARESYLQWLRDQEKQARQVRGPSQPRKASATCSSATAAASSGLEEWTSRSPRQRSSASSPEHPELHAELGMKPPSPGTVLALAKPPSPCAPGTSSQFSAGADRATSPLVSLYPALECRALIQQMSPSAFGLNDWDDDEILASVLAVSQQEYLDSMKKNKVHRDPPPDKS
Outline: as §1

EIF3H, sequence (O15372 whole entry): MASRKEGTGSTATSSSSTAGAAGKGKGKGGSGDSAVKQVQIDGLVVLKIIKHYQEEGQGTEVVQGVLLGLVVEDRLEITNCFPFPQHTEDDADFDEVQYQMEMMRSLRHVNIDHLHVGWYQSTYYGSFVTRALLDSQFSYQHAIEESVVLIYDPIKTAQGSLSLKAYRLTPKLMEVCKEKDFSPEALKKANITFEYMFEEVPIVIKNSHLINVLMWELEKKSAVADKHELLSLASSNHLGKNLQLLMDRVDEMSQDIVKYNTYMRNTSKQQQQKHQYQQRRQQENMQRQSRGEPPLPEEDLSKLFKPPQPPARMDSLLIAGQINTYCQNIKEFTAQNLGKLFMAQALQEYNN
ATXN3, sequence (P54252 whole entry): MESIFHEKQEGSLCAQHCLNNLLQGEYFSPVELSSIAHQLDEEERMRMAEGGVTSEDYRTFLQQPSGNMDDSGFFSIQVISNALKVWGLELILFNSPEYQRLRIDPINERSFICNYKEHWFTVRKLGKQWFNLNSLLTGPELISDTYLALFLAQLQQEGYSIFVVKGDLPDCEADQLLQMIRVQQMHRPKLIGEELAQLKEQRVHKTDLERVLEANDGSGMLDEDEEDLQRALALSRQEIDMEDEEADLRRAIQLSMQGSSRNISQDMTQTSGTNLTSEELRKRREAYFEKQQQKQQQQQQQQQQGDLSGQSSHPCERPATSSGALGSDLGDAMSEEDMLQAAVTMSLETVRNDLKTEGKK
EIF3F, sequence (O00303 whole entry): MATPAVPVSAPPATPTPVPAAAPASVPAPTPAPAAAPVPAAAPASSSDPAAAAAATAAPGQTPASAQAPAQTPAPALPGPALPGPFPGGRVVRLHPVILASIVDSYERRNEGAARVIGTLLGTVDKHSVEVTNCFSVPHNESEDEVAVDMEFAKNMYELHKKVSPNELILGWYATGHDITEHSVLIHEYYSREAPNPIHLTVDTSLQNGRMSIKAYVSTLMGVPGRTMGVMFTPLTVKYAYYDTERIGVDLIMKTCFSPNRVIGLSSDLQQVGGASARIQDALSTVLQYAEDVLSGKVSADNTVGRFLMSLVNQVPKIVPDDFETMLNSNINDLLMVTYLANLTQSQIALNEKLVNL
OTUB1, sequence (Q96FW1 whole entry): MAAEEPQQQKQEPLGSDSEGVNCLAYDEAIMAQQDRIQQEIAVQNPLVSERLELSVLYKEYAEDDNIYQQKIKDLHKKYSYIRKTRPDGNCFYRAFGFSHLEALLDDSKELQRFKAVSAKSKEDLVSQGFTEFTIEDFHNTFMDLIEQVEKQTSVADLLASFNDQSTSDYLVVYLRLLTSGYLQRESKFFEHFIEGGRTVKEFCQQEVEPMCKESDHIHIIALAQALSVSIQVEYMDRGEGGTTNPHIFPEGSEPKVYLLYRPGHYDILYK

SMILES: CC1CN(c2ccc(NC(=O)CCl)cc2)CC(C)O1 (centres undefined)
- log2 ratio of Biotin-Ahx-Ub-VS probe labelling [1]: -0.442
- log2 ratio of Biotin-Ahx-Ub-VS probe labelling [2]: -0.412
- log2 ratio of Biotin-Ahx-Ub-VS probe labelling [3]: -2.48 (active)
- log2 ratio of Biotin-Ahx-Ub-VS probe labelling [4]: -0.0748
- log2 ratio of Biotin-Ahx-Ub-VS probe labelling [5]: 0.0832
- log2 ratio of Biotin-Ahx-Ub-VS probe labelling [6]: 0.115
- log2 ratio of Biotin-Ahx-Ub-VS probe labelling [7]: 0.133
- log2 ratio of Biotin-Ahx-Ub-VS probe labelling [8]: -0.357
- log2 ratio of Biotin-Ahx-Ub-VS probe labelling [9]: -0.371
